{"source": "the supplement of paper PMC12632987", "binders": {"B1": {"name": "GBRAP_52_5905 (protein)", "chain": "MRARLRADLEEIIAAVRAGDLEAARAKARELAETYDDEELELAAEELAALVLEAPREDLPAWWRTAEIIAEALEEAGRDEVLADLVLSRTAAAIHEVLQR"}, "B2": {"name": "GBRAP_184_5056 (protein)", "chain": "MIHEKVIKAETLEELEEKLEELEEELKDFKGELIVHVEIPEFTEEMIELIIERLKRILENGYVSSVTLGLDGKMSEEVVDLAIKLADEAGIKLVIALEEE"}, "B3": {"name": "GBRAP_14_3829 (protein)", "chain": "MEEIEAVIEEAREDLIELFEEIVPEKAEELAEAVEEVFEELKRRIKETGNVEEAIEEARERLKEEAKKILADEPEEIRNLVLAAIDIEFAELEEEIEELL"}, "B4": {"name": "GBRAP_160_4075 (protein)", "chain": "SKETEELKKEIKEIAEEAIEFIKESNLENQIAIAEMMAGDILMLVFEAPFISDEDEERIDKILDKYVELLKENKDWSLEEKEEIIKEMAEEVIKEVEKAS"}, "B5": {"name": "GBRAP_11_2853 (protein)", "chain": "KKEKLKEIAELAEEAIKLLEELLKKGVDDEELQKKILEKLKELLELVKKYLDEADVKLAEYALESFEKSLKDPENAEEYVNEALAFLRVLLGNVLLEIDE"}, "B6": {"name": "GBRAP_78_6627 (protein)", "chain": "EVEELLEKALEKVEEAAKLATKIPSEKAIDILDELIDAFEYLEEAIEEGGDLEKIEKALKELKKALELIKEQNDPKLEPLKKEVEEAIKLLEKAKKKIKE"}, "B7": {"name": "GBRAP_177_5010 (protein)", "chain": "SRLAEIEAAADDPEALLALVAATDLRELSREELLALLRALARAIAREGPRPELLEAAVRVAVALITDHGVSLAEVVAILIEHADPDTVEEVVERVAERLA"}, "B8": {"name": "GBRAP_39_5638 (protein)", "chain": "SREEEAEETFDYLEALGAKLLSERGISLDELLEEEYKYAREAFKDDPELLAAIDELYELALKGDDTDKLAAAGAFSLVREGKSKEEVLEAVELLIYYLKS"}, "B9": {"name": "GBRAP_160_4650 (protein)", "chain": "EERKEKLKERIKELIEEAYEMMKGETHEERIAIARVMGGDIILELDEDEGVSDEAIEEVDKIMDEFVATLEANPDLTDEEIRALLEEMLKKIFEIIDKYT"}, "B10": {"name": "GBRAP_9_7158 (protein)", "chain": "MDELVAKLREVIEDAFEEIKEVVPEEVKPIVEKLREEAEKRLEELEEDPEATPEELVEEAKRILREFRERMKKEVDEETAKIVDAIVDTAELEIEEIEEE"}, "B11": {"name": "GBRAP_39_5717 (protein)", "chain": "EEEEEAENIFSYYEAVGAAEMYKRGISLEELFERTLAEARELAADDPELLAALEELEELALKAGDEAKLAATGIMVRLVEGAPREEVLADLKKLIAYLKS"}, "B12": {"name": "GBRAP_160_4742 (protein)", "chain": "KEELEKLKKEIEEIFKEGIELLKESEKEEALTIVRGIMGDVIMEVMSSEAASDELEEKIAEIADKAIEEVEKNKDAPIEKVIEIVEKAREEILKLIEEEI"}, "B13": {"name": "GBRAP_160_4574 (protein)", "chain": "SEEMKKLKEEIKEITEEAKEFIEGQSREEQIAIVKVAMGDILLLLDENPLVSDETEDKAAAIGDALIAYIEAHPDLTAEEIKELLEKATEEIIKLIEKEE"}, "B14": {"name": "GBRAP_128_3555 (protein)", "chain": "STEEVVEEAEELLEKIKESDEEEAREYARELVRLLASVDEESREAIVKVILERLPELTVEQLEILADVFREERPKVDPDVANALAEIEVEALNVALEKEE"}, "B15": {"name": "GBRAP_137_3630 (protein)", "chain": "ATVEIEVEEYEDVVEITVTLKDAAKAEAVKELVLDVAHEHGALAVSVEVEEDGTLVVTVWVPREKAEAFLEALVRRLQTELGLRVRVRNLDTGEEEEFEP"}, "B16": {"name": "GBRAP_128_3422 (protein)", "chain": "SRAAAVARARALLEAMKTADDATAAALADELAALFASADLETAEAIAEVIRAEIPKLTAKQLDILADAFRAALPKLTPEKANIAADVIVDLLNEREELEE"}, "B17": {"name": "GBRAP_128_3379 (protein)", "chain": "MDEEKLERVRELVRRAIESDVEETRELTREVVRLMGTLSPEEREAAAEIVIEALPEFSREKLDAIADTIRELRPELDPLGQELAAEVEVAALNRAEELEE"}, "B18": {"name": "GBRAP_52_6373 (protein)", "chain": "MEERARELARRILELAEAGDEEGLREEVRRIVEEESDELIAAVLRELRDMILTEPGLDPEALLTAAATLASEVLEAEKGTPETWAALTELLAAALALEQA"}, "B19": {"name": "GBRAP_52_5974 (protein)", "chain": "MEEEMRKLAKEIVALILAGDEAGARALLEEIAATKTEEEITLLFKELAKLAKTATPEERDAIVEAALLAEDIALAAGFDEAVMDSNLADVVKAAVDAEKA"}, "B20": {"name": "GBRAP_184_5132 (protein)", "chain": "TLLERAVEAKTAEELIAKARAVVEEAAAAGARLVLSVFAEDLSVEDNIAVIRELGELKAAHPQIEAIIVDLPEVSEEDLDKLIEAADAAGVKLVAAIPDE"}, "B21": {"name": "GBRAP_52_6073 (protein)", "chain": "MEEKIEKLAEEITEAIKAGDDEKALELLEKAVKELSEEEIKKLLVLTAKKVAKLNEEEHERFVDILDEFEDILIENGISEEDALLIVGDALAALAKEVAK"}, "B22": {"name": "GBRAP_52_6102 (protein)", "chain": "MREELRKKVREILELVREGKLEEARKKIKELVESLNDEEIRLVADEIAELAREAAPEDLDAVWTLAEMFAEELEKAGKPEVLVDYLLASTAAALYEREQA"}, "B23": {"name": "GBRAP_195_5410 (protein)", "chain": "MKVVGRVLRIEESDTPEDILAKIEAIVAEVKEESNGDLVLVVARHPSVPEETVRAAVAEAAERYPEIKITVEIFDDISLPLETLEAFARMEVANEEEERE"}, "B24": {"name": "GBRAP_160_3988 (protein)", "chain": "EEEKKKLLKEIEEIFKETYELASGEDPENRLTVVRVHMGEILLLAEESGILSEESIEKIDEILDELVEKVAANPDMTDEELKALLEEALKKIKEIIEAEK"}, "B25": {"name": "GBRAP_137_3679 (protein)", "chain": "MKVKITIEEHEDVVEITVTIEDKETGEELAEKIEDIAVEVGALAISVEKNEDGTYEVTIYVPKEKLEELLKKILELLKDADEVEIIRIVDGKETVEVIKN"}, "B26": {"name": "GBRAP_73_6498 (protein)", "chain": "LTDTGLTDEEIADIVDHENDIFNGGEEAYEAAVARIRAALPELSPERQELLRRILEAAERAKKKDKLLAYELVALALAVVEGLDLEKARRALEALEKRLE"}, "B27": {"name": "GBRAP_52_6205 (protein)", "chain": "MHERMRAHARELVALVKAGDLDAARAYARELARTLNEEELELLGEELVELAKTAAPEDLDAIFKAAEILSDVLEEEGFDEALADGLLNRVAAALYERELK"}, "B28": {"name": "GBRAP_160_4347 (protein)", "chain": "MEAAEKLIKELKEATERVIAEVDKLSVEQVAVVAAGEFGAVAMEAAEDERYSDEMVDVIIDAQDKILAFLDENKDASPEEIKEGIKKITEEAIKKIKEIA"}, "B29": {"name": "GBRAP_160_4081 (protein)", "chain": "SAAHEKLIKEVTEIFDEALKMMEGVTPAEAVAIALVALGEVALLIEEEEELSEEDKDKLLALVDAAEAEVRAAADATVAELKALLERHRDEIVAAIKALD"}}, "note": "In all, about 4,500 sequences were measured (“median log2 fold change of GCK-ALFA target abundance (FLAG IP / Myc IP barcode read proportion)”: median about 0.078, lowest 2% from about -0.6 on). Only a selection was taken, and the lowest values are over-represented in it overall."}
{"target": "GABARAP, O95166", "sequence (O95166 whole entry, the tested form may be a part)": "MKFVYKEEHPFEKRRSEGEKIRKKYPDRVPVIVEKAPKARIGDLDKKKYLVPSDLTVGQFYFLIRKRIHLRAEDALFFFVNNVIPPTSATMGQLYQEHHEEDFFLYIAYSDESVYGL", "assay": "median log2 fold change of GCK-ALFA target abundance (FLAG IP / Myc IP barcode read proportion) (log2 ratio); each designed protein is fused to an ALFA-tag nanobody in HEK293 cells to bring the named protein to FLAG-tagged glucokinase (GCK); Myc marks an untargeted standard; higher = target protein stabilised (more abundant)", "conditions": "target protein: 3xFLAG-MCP-GCK-ALFA reporter; HEK293 landing pad (RPLP)", "procedure,_shortened": "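Sequencing of reverse-transcribed, amplified circular RNA barcodes from anti-FLAG and anti-Myc immunoprecipitates provided the readout for an ALFA-nanobody-fused binder library recombined into HEK293 landing-pad cells. Those cells were induced with 2 μg mL^−1 doxycycline, transfected with a plasmid expressing a FLAG-tagged target and a Myc-tagged standard, and lysed after 48 h. Target abundance is the per-binder median log2 ratio of FLAG to Myc barcode read proportions. Only barcodes at a proportion of ≥10^−7 in both replicates and binders with ≥3 barcodes per replicate were kept, with a 10^−6 pseudocount added before the two replicates were pooled.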"}
{"binder": "B1", "median log2 fold change": -0.658}
{"binder": "B2", "median log2 fold change": 0.234}
{"binder": "B3", "median log2 fold change": -0.798}
{"binder": "B4", "median log2 fold change": -0.29}
{"binder": "B5", "median log2 fold change": 0.174}
{"binder": "B6", "median log2 fold change": -0.061}
{"binder": "B7", "median log2 fold change": 0.0662}
{"binder": "B8", "median log2 fold change": 0.2}
{"binder": "B9", "median log2 fold change": -0.715}
{"binder": "B10", "median log2 fold change": 0.0143}
{"binder": "B11", "median log2 fold change": 0.239}
{"binder": "B12", "median log2 fold change": 0.15}
{"binder": "B13", "median log2 fold change": -0.302}
{"binder": "B14", "median log2 fold change": -0.0585}
{"binder": "B15", "median log2 fold change": -0.302}
{"binder": "B16", "median log2 fold change": -0.139}
{"binder": "B17", "median log2 fold change": 0.284}
{"binder": "B18", "median log2 fold change": -0.998}
{"binder": "B19", "median log2 fold change": -0.0573}
{"binder": "B20", "median log2 fold change": 0.00161}
{"binder": "B21", "median log2 fold change": -0.605}
{"binder": "B22", "median log2 fold change": 0.197}
{"binder": "B23", "median log2 fold change": 0.261}
{"binder": "B24", "median log2 fold change": -0.199}
{"binder": "B25", "median log2 fold change": -0.124}
{"binder": "B26", "median log2 fold change": -0.718}
{"binder": "B27", "median log2 fold change": -0.122}
{"binder": "B28", "median log2 fold change": 0.152}
{"binder": "B29", "median log2 fold change": 0.134}
